From the supplement of paper PMC6555819

Tested on: VDR:RXRa (NR concentration 270 nM, RXRa partner concentration 90 nM)
Test: PBM binding z-score (relative to random genomic background probes); higher = stronger binding; sequences stand for … in GC…GCGATTGACAGCGTAGAATGAAGG
Method: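 Protein-binding microarray (Agilent 4x180K custom design, double-stranded 60-nt probes: 5' GC cap, 34-nt variable region, 24-nt constant primer region; full probe sequence given). Purified or IVT nuclear receptor:RXRα heterodimers (3:1 NR:RXRα, mostly 270:90 nM) or homodimers were incubated for 1 h in PBS with 2% milk and no ligand, then detected with Alexa488 antibodies. Fluorescence from o1-orientation probes (~5 replicates averaged) was converted to z-scores against 500 random hg19 background probes. Variable regions are seed direct-repeat (DR0–DR5) sites, all their single-nucleotide variants and half-site ablations.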

Sequence | PBM binding z-score
AGAATGAGATTATACGTAGATCAGGGAAGAAAGT | -0.367
TCTAATAGTTGATTAGGGCAACCGAAACAGCGGA | 0.582
TCTAGTTGGTCACGAAGGTCACACACGACGGGTA | 4.98
GCTTGGAGATCAAGGTTAAGAAAGACTAAGCTAA | 0.128
TAGCCGAGGTCATGGGCCAGTATACCACGCGAAC | 5.46
ACTCAAAGTTCACTAGGTAACGTAAGATTCAGCT | 4.17
TCTCGGAGGACACGAAGGTCTGAGCTTTCCAGAG | -0.323
TATACAGGGTCAAAGGCCAGAGGACGAATGTCGA | 4.73
ATCGAAAGGTCGAGGTGAATATAGAGAAAGGGAA | 2.45
CCTAGCAGGCCAGGGTAACTCAAGCATTTCGCTT | -0.743
TCTTGTAGATCAACAGGAGGTTAAGACAGATCGA | 0.563
AGAATGAGGTAACCAAAGATCAGGGAAACGCTTG | -0.129
TCATGTAGATCAACAGGAGGTTAAGAAAGATCGA | 0.591
TATACAGGGTCAAAGGCCAGAGTCCGAATGTCGA | 4.8
TCAGACAGGTGAAGGAAACTCAGGTACGCAGTCG | 0.447
TCATATTGGTAAAAGGTGAAAGTCGGTGTGGTAA | 1.64
TTTGCTAGGTCAACGATGGTCAGCTAATCTGCTA | 1.9
CCTATTAGTTGACCATAAGGGCAACGGAAGCTCG | 0.803
TCTATTAGTAGAAGGGCAACCGACGAGTCCGTTT | 0.796
CCTCCTGGGCCAAAGGTCATTGATTCCAATGCTC | 4.75

Sequence | PBM binding z-score
TGTCAAAGTTCAAAGGTAACGTAAGTATCCACAC | 5.1
GCATATAGGTAATACAGGGTGAAAGTCCGATTGT | 0.521
CGTCAAAGTTCAACTAACGTAACGTAAAGCACGC | 4.1
TAGCCTAGGTCAGATCGAGCCAGTATACGCTATA | 0.0723
TCGAGTCGGTTAGGGGCATTCAGAATGGCGTCGA | 0.541
GCGACTGGGGCAAAGCAGGTTACTATAAGGTTGG | 0.0986
TCTTGTACATCAAGCAGGTTAAGAAAGCCTGAGT | 0.528
CCTACTGGGGCAAGGTCATTGATCAGTCAAAGCA | 3.59
AGTTAAAGTTCATCTAGGTAACGTAAGATATGCT | 4.42
GATACAGGGTCAGCTAGAGGCCAGAGAATGGAAA | 3.42
CCAGACAGGTTAAAGGTAACTCAGTCTGGTACGC | 1.62
CCTACTGGGCCATCTGGTCATTGATATCAACGTT | -0.267
CGTCAAAGTTCAAGTAAGGTAACGTAAAGCACGC | 4.46
CCTAGTAGGCCAATCTGGGTCACTCAAGGCTTGA | 0.875
TCTTGTCGATCAACAGGAGGTTAAGAAAGATCGA | 0.427
TCTATTAGTTGAAGGGCAACCAACGAGTCCGTTT | 1.11
AGTATGAGGTTAAGATCAGGGAAACAGAATACAT | 1.18
GGAAGGAGGGCAAGTTGATAGCAGAGTTTGATGG | 0.934
AGAATGAGGTTATACGTAGATAAGGGAAGAAAGT | 1.47
CAATCTAGGTCAAGAGGTCAAAGTCCGCTTCCCG | 6.23
